{"source": "the supplement of paper PMC9262897", "about": "“Low-cost anti-mycobacterial drug discovery using engineered E. coli” (Nature Communications, 2022)", "note": "Where a name gives a salt, the structure may show the parent alone. ± gives the standard deviation of the averaged measurements."}
{"system": "E. coli TESEC Alr+ wild-type control", "assay": "growth (OD600 after 10 h); higher = more growth (less inhibition)", "settings": "compound 0.1 mM; raw OD600 reference: median of DMSO wells 0.49, cell-free background 0.052", "method": "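TESEC Mtb Alr E. coli (ΔaraC ΔtolC ΔentC Δalr ΔdadX, arabinose-inducible Mtb Alr) or the Alr+ wild-type control strain, grown in defined M9-fructose medium without D-alanine in 96-well plates with Prestwick library compounds at 0.1 mM and 1% DMSO. Low Alr induction is 0.1 µM arabinose and high induction is 10 mM arabinose.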"}
{"smiles": "C[C@]12CC[C@@H](O)C[C@@H]1CC[C@@H]1[C@@H]2CC[C@]2(C)C(=O)CC[C@@H]12", "note": "[Androsterone]", "growth": "0.291 ± 0.016"}
{"smiles": "CN1[C@@H]2CC[C@H]1C[C@@H](OC(=O)[C@H](CO)c1ccccc1)C2", "note": "[Hyoscyamine (L)]", "growth": "0.468 ± 0.045"}
{"smiles": "CCC1=C[C@H]2CN3CCc4c([nH]c5ccccc45)[C@](C(=O)OC)(C2)[C@H]13", "note": "[Catharanthine]", "growth": "0.4419 ± 0.0012"}
{"smiles": "CC(C)N(CCC(C(N)=O)(c1ccccc1)c1ccccn1)C(C)C", "note": "(stereo not given) [Disopyramide]", "growth": "0.543 ± 0.056"}
{"smiles": "C[C@@H]1CN([C@H]2CC[C@](C#N)(c3ccc(F)cc3)CC2)CC[C@]1(C(=O)O)c1ccccc1", "note": "[Levocabastine hydrochloride]", "growth": "0.49 ± 0.026"}
{"smiles": "O=P1(NCCCl)OCCCN1CCCl", "note": "(stereo not given) [Ifosfamide]", "growth": "0.517 ± 0.077"}
{"smiles": "NC(=O)CN1CCCC1=O", "note": "[Piracetam]", "growth": "0.491 ± 0.12"}
{"smiles": "CC(N)C(O)c1ccccc1", "note": "(stereo not given) [Phenylpropanolamine hydrochloride]", "growth": "0.527 ± 0.077"}
{"smiles": "CC[C@@]1(O)C(=O)OCc2c1cc1n(c2=O)Cc2cc3ccccc3nc2-1", "note": "[Camptothecine (S,+)]", "growth": "0.477 ± 0.033"}
{"smiles": "COc1ccc(OC)c(C(O)C(C)N)c1", "note": "(stereo not given) [Methoxamine hydrochloride]", "growth": "0.458 ± 0.037"}
{"smiles": "C[C@H](N)[C@H](O)c1ccc(O)c(O)c1", "note": "[Levonordefrin]", "growth": "0.465 ± 0.099"}
{"smiles": "C[C@]12Cc3c[nH]nc3C[C@@H]1CC[C@@H]1[C@@H]2CC[C@@]2(C)[C@H]1CC[C@]2(C)O", "note": "[Stanozolol]", "growth": "0.47 ± 0.038"}
{"smiles": "CCN(C(C)=O)c1cccc(-c2ccnc3c(C#N)cnn23)c1", "note": "[Zaleplon]", "growth": "0.504 ± 0.065"}
{"smiles": "NCC(CC(=O)O)c1ccc(Cl)cc1", "note": "(racemic) [Baclofen (R,S)]", "growth": "0.456 ± 0.038"}
{"smiles": "CCN[C@@H](C)Cc1cccc(C(F)(F)F)c1", "note": "[Dexfenfluramine hydrochloride]", "growth": "0.466 ± 0.025"}
{"smiles": "C[C@]12N[C@H](Cc3ccccc31)c1ccccc12", "note": "[Dizocilpine maleate]", "growth": "0.54 ± 0.094"}
{"smiles": "C[C@@H]1CC[C@H]2[C@@H](C)C(=O)O[C@@H]3O[C@@]4(C)CC[C@@H]1[C@]32OO4", "note": "[Artemisinin]", "growth": "0.33 ± 0.0069"}
{"smiles": "CCCC[N+]1(C)[C@@H]2CC(OC(=O)[C@H](CO)c3ccccc3)C[C@H]1[C@@H]1O[C@@H]12", "note": "(stereo not given in full) [Butylscopolammonium (n-) bromide]", "growth": "0.531 ± 0.1"}
{"smiles": "CNC(=O)Oc1ccc2c(c1)[C@]1(C)CCN(C)[C@@H]1N2C", "note": "[Eserine hemisulfate salt]", "growth": "0.423 ± 0.028"}
{"smiles": "C=CCN1CC[C@]23c4c5ccc(O)c4O[C@H]2C(=O)CC[C@@]3(O)[C@H]1C5", "note": "[Naloxone hydrochloride]", "growth": "0.479 ± 0.016"}
{"smiles": "C[CH2][Hg][S]c1ccccc1C(=O)[O-].[Na+]", "note": "[Thimerosal]", "growth": "0.216 ± 0.1"}
{"smiles": "C#CCN(C)[C@H](C)Cc1ccccc1", "note": "[Selegiline hydrochloride]", "growth": "0.441 ± 0.043"}
{"smiles": "C1CCc2nnnn2CC1", "note": "[Pentylenetetrazole]", "growth": "0.46 ± 0.054"}
{"smiles": "COc1ccc2c(c1)[C@]13CCCC[C@@H]1[C@H](C2)N(C)CC3", "note": "[Dextromethorphan hydrobromide monohydrate]", "growth": "0.469 ± 0.03"}
{"smiles": "CC1C=CC=CCCC=CC=CC=CC=CC(OC2OC(C)C(O)C(N)C2O)CC2OC(O)(CC(O)C(O)CCC(O)CC(O)CC(O)CC(=O)OC(C)C(C)C1O)CC(O)C2C(=O)O", "note": "(stereo not given) [Nystatine]", "growth": "0.471 ± 0.021"}
{"smiles": "CCC1(c2ccc(N)cc2)CCC(=O)NC1=O", "note": "(stereo not given) [Glutethimide, para-amino]", "growth": "0.445 ± 0.022"}
{"smiles": "C[N+]1(C)CCOC(O)(c2ccc(-c3ccc(C4(O)C[N+](C)(C)CCO4)cc3)cc2)C1", "note": "(stereo not given) [Hemicholinium bromide]", "growth": "0.559 ± 0.071"}
{"smiles": "O=[N+]([O-])O[C@H]1CO[C@H]2[C@@H]1OC[C@H]2O[N+](=O)[O-]", "note": "[Isosorbide dinitrate]", "growth": "0.474 ± 0.092"}
{"smiles": "Oc1cc(Cl)ccc1Oc1ccc(Cl)cc1Cl", "note": "[Triclosan]", "growth": "0.0516 ± 0.0015"}
{"smiles": "Fc1ccc(C(OCCN2CCN(CCCc3ccccc3)CC2)c2ccc(F)cc2)cc1", "growth": "0.04777 ± 0.00025"}
{"smiles": "CN(C)[C@@H]1C(=O)C(C(N)=O)=C(O)[C@@]2(O)C(=O)C3=C(O)c4c(O)ccc(Cl)c4[C@@](C)(O)[C@H]3C[C@@H]12", "note": "[Chlortetracycline hydrochloride]", "growth": "0.0491 ± 0.00036"}
{"smiles": "CCC(COC(=O)c1cc(OC)c(OC)c(OC)c1)(c1ccccc1)N(C)C", "note": "(stereo not given) [Trimebutine]", "growth": "0.255 ± 0.018"}
{"smiles": "C[N+]1(C)[C@@H]2CC[C@H]1C[C@@H](OC(=O)C(CO)c1ccccc1)C2", "note": "(stereo not given in full) [Methylatropine nitrate]", "growth": "0.707 ± 0.049"}
{"smiles": "COP(=O)(OC)C(O)C(Cl)(Cl)Cl", "note": "(stereo not given) [Trichlorfon]", "growth": "0.505 ± 0.046"}
{"smiles": "CN[C@@H]1C[C@@H](c2ccc(Cl)c(Cl)c2)c2ccccc21", "note": "[Indatraline hydrochloride]", "growth": "0.0509 ± 0.0003"}
{"smiles": "CN1C(=O)CCS(=O)(=O)C1c1ccc(Cl)cc1", "note": "(stereo not given) [Chlormezanone]", "growth": "0.615 ± 0.1"}
{"smiles": "Cc1cccc(C)c1NC1=NCCCS1", "note": "[Xylazine]", "growth": "0.487 ± 0.05"}
{"smiles": "COc1cc2c(cc1OC)C(C)NCC2", "note": "(stereo not given)", "growth": "0.453 ± 0.034"}
{"smiles": "C[C@]12CCC(=O)C=C1C=C[C@@H]1[C@@H]2CC[C@@]2(C)[C@H]1CC[C@@]2(O)CCC(=O)O", "note": "[Canrenoic acid potassium salt]", "growth": "0.502 ± 0.031"}
{"smiles": "S=C(NC1CCCCC1)N1CCC(c2cnc[nH]2)CC1", "note": "[Thioperamide maleate]", "growth": "0.561 ± 0.066"}
